Test results: PubChem BioAssay (NCATS)
Results filed as inconclusive are left out. The source made the active and inactive calls. Unless noted, calls follow the shape of the dose curve; as a rule, active = well fitted curve in the direction sought with a large enough effect; inconclusive = small, poorly fitted or top-dose-only effect, or another doubt; inactive = no such curve, though single readings can be large; an effect the other way counts as inactive or inconclusive.

Key:
[1] = target: ATP-dependent 6-phosphofructokinase (Trypanosoma brucei brucei) (UniProt O15648); assay: qHTS Assay to Find Inhibitors of T. brucei phosphofructokinase: hit validation (AID 492961);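 also: luminescence reports ADP formed as PFK phosphorylates fructose-6-phosphate with ATP; % is scaled to controls: 0 for no effect and ±100 for the full control effect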
Sequence of ATP-dependent 6-phosphofructokinase (Trypanosoma brucei brucei) (O15648 whole entry, looked up): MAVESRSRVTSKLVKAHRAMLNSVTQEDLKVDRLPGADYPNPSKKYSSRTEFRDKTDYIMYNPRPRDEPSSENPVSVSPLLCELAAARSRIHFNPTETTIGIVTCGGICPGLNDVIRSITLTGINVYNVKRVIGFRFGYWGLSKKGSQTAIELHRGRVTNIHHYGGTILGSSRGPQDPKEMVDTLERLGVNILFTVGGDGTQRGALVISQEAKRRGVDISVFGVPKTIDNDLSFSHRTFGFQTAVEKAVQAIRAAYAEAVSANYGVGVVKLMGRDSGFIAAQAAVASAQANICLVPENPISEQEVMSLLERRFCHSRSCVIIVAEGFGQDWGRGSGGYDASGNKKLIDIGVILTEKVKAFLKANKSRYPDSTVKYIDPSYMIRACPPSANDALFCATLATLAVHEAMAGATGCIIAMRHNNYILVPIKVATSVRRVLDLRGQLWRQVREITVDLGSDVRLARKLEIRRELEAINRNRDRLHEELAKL
Method in brief: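 ADP-Glo luminescence read-out of ADP formed by 1.25 nM PFK from 0.1 mM ATP and 0.5 mM F6P (TEA pH 8.0, 45 min, RT). Compounds titrated; activity normalized to no-enzyme and full-enzyme controls.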

[2] = target: Luciferin 4-monooxygenase (Photinus pyralis) (UniProt P08659); assay: Biochemical firefly luciferase enzyme assay for NPC (AID 624030);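 also: purified P. pyralis luciferase at 10 nM with luciferin and ATP substrate; 0% = DMSO and -100% = full luciferase inhibition by PTC124 control; nearly all actives have a fitted effect of over 70% in size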
Sequence of Luciferin 4-monooxygenase (Photinus pyralis) (P08659 whole entry, looked up): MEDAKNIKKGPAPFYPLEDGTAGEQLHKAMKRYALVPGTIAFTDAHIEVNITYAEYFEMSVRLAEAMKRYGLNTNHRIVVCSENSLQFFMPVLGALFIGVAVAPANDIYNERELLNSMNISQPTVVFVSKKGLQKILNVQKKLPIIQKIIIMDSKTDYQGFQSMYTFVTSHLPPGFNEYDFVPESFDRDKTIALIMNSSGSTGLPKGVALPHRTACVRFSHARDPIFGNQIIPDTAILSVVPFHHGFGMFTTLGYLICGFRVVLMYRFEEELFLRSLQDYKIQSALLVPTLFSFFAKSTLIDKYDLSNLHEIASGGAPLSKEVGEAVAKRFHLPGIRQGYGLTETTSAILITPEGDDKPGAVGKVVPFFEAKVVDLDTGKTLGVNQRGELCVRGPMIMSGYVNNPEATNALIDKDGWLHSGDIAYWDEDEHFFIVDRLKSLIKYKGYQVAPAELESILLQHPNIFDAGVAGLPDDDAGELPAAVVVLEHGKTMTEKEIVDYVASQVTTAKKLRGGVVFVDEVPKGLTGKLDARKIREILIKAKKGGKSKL
Method in brief: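 Direct inhibition of firefly luciferase enzyme (10 nM final, 50 mM Tris Acetate) assessed by luminescence within 5 minutes. Percent activity scaled between DMSO and PTC124 positive control, with concentration-effect curves classified by fit quality and response.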

[3] = S16 Schwann cell viability assay (CellTiter-Glo assay) (AID 624031);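 also: cellular ATP luminescence as a viability measure; plate controls were DMSO-treated cells for no effect and cell-free wells for full effect; nearly all actives have a fitted effect of over 70% in size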
Method in brief: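 CellTiter-Glo ATP luminescence counter-screen in untransfected S16 rat Schwann cells, 24h compound exposure at 37 degree Celsius after overnight seeding (500-750 cells/well); response scaled between cell-free wells and DMSO (0% activity), curves classed by r2 and magnitude.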

[4] = S16 Schwann cell PMP22 intronic element beta-lactamase assay (AID 624044; calls by dose curve;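 also: 0% = DMSO and -100% = potassium clavulanate positive control; nearly all actives have a fitted effect of over 15% in size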)
Method in brief: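 Rat S16 Schwann cells with beta-Lac driven by a PMP22 intronic element, compound-treated 24 h at 37 °C. LiveBLAzer FRET B/G read: 460 nm normalized to potassium clavulanate vs DMSO; 535 nm FRET as viability; concentration-effect curves classified.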

[5] = qHTS profiling for inhibitors of Plasmodium falciparum proliferation (AID 504749);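 also: 0% = DMSO vehicle and full inhibition = artemisinin control; nearly all actives have a fitted effect of over 60% in size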; conditions: P. falciparum in erythrocytes, SYBR Green DNA, 72 h, at 28.7 µM (top of the series)
Method in brief: (§1)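 Infected RBCs, 0.3% parasitemia/2.5% Hct final; cpd 72 h, 37 C, 5% CO2; lysis buffer with saponin/triton/SYBR Green I, o/n RT dark; FI 485/535; norm. to artemisinin (0.29 uM) and DMSO.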

3D7 = assay: as above; conditions: P. falciparum in erythrocytes, SYBR Green DNA, 72 h; series mostly up to 28.7 µM
Method in brief: as §1

7G8 = assay: as above; conditions: P. falciparum in erythrocytes, SYBR Green DNA, 72 h; series mostly up to 28.7 µM
Method in brief: as §1

AA1029 = assay: as above; conditions: P. falciparum in erythrocytes, SYBR Green DNA, 72 h; series mostly up to 28.7 µM
Method in brief: as §1

AS120 = assay: as above; conditions: P. falciparum in erythrocytes, SYBR Green DNA, 72 h; series mostly up to 28.7 µM
Method in brief: as §1

ATS189 = assay: as above; conditions: P. falciparum in erythrocytes, SYBR Green DNA, 72 h; series mostly up to 28.7 µM
Method in brief: as §1

ATS95 = assay: as above; conditions: P. falciparum in erythrocytes, SYBR Green DNA, 72 h; series mostly up to 28.7 µM
Method in brief: as §1

C2A = assay: as above; conditions: P. falciparum in erythrocytes, SYBR Green DNA, 72 h; series mostly up to 28.7 µM
Method in brief: as §1

CP185 = assay: as above; conditions: P. falciparum in erythrocytes, SYBR Green DNA, 72 h; series mostly up to 28.7 µM
Method in brief: as §1

CP191 = assay: as above; conditions: P. falciparum in erythrocytes, SYBR Green DNA, 72 h; series mostly up to 28.7 µM
Method in brief: as §1

CP194 = assay: as above; conditions: P. falciparum in erythrocytes, SYBR Green DNA, 72 h; series mostly up to 28.7 µM
Method in brief: as §1

CP201 = assay: as above; conditions: P. falciparum in erythrocytes, SYBR Green DNA, 72 h; series mostly up to 28.7 µM
Method in brief: as §1

CP203 = assay: as above; conditions: P. falciparum in erythrocytes, SYBR Green DNA, 72 h; series mostly up to 28.7 µM
Method in brief: as §1

CP211 = assay: as above; conditions: P. falciparum in erythrocytes, SYBR Green DNA, 72 h; series mostly up to 28.7 µM
Method in brief: as §1

CP215 = assay: as above; conditions: P. falciparum in erythrocytes, SYBR Green DNA, 72 h; series mostly up to 28.7 µM
Method in brief: as §1

CP217 = assay: as above; conditions: P. falciparum in erythrocytes, SYBR Green DNA, 72 h; series mostly up to 28.7 µM
Method in brief: as §1

CP237 = assay: as above; conditions: P. falciparum in erythrocytes, SYBR Green DNA, 72 h; series mostly up to 28.7 µM
Method in brief: as §1

CP238 = assay: as above; conditions: P. falciparum in erythrocytes, SYBR Green DNA, 72 h; series mostly up to 28.7 µM
Method in brief: as §1

CP247 = assay: as above; conditions: P. falciparum in erythrocytes, SYBR Green DNA, 72 h; series mostly up to 28.7 µM
Method in brief: as §1

CP250 = assay: as above; conditions: P. falciparum in erythrocytes, SYBR Green DNA, 72 h; series mostly up to 28.7 µM
Method in brief: as §1

CP252 = assay: as above; conditions: P. falciparum in erythrocytes, SYBR Green DNA, 72 h; series mostly up to 28.7 µM
Method in brief: as §1

CP256 = assay: as above; conditions: P. falciparum in erythrocytes, SYBR Green DNA, 72 h; series mostly up to 28.7 µM
Method in brief: as §1

CP260 = assay: as above; conditions: P. falciparum in erythrocytes, SYBR Green DNA, 72 h; series mostly up to 28.7 µM
Method in brief: as §1

CP262 = assay: as above; conditions: P. falciparum in erythrocytes, SYBR Green DNA, 72 h; series mostly up to 28.7 µM
Method in brief: as §1

CP265 = assay: as above; conditions: P. falciparum in erythrocytes, SYBR Green DNA, 72 h; series mostly up to 28.7 µM
Method in brief: as §1

CP266 = assay: as above; conditions: P. falciparum in erythrocytes, SYBR Green DNA, 72 h; series mostly up to 28.7 µM
Method in brief: as §1

CP268 = assay: as above; conditions: P. falciparum in erythrocytes, SYBR Green DNA, 72 h; series mostly up to 28.7 µM
Method in brief: as §1

CP269 = assay: as above; conditions: P. falciparum in erythrocytes, SYBR Green DNA, 72 h; series mostly up to 28.7 µM
Method in brief: as §1

CP286 = assay: as above; conditions: P. falciparum in erythrocytes, SYBR Green DNA, 72 h; series mostly up to 28.7 µM
Method in brief: as §1

CP291 = assay: as above; conditions: P. falciparum in erythrocytes, SYBR Green DNA, 72 h; series mostly up to 28.7 µM
Method in brief: as §1

CP305 = assay: as above; conditions: P. falciparum in erythrocytes, SYBR Green DNA, 72 h; series mostly up to 28.7 µM
Method in brief: as §1

CP315 = assay: as above; conditions: P. falciparum in erythrocytes, SYBR Green DNA, 72 h; series mostly up to 28.7 µM
Method in brief: as §1

CP325 = assay: as above; conditions: P. falciparum in erythrocytes, SYBR Green DNA, 72 h; series mostly up to 28.7 µM
Method in brief: as §1

CP329 = assay: as above; conditions: P. falciparum in erythrocytes, SYBR Green DNA, 72 h; series mostly up to 28.7 µM
Method in brief: as §1

CP335 = assay: as above; conditions: P. falciparum in erythrocytes, SYBR Green DNA, 72 h; series mostly up to 28.7 µM
Method in brief: as §1

DFO2036 = assay: as above; conditions: P. falciparum in erythrocytes, SYBR Green DNA, 72 h; series mostly up to 28.7 µM
Method in brief: as §1

DIV14 = assay: as above; conditions: P. falciparum in erythrocytes, SYBR Green DNA, 72 h; series mostly up to 28.7 µM
Method in brief: as §1

DIV17 = assay: as above; conditions: P. falciparum in erythrocytes, SYBR Green DNA, 72 h; series mostly up to 28.7 µM
Method in brief: as §1

DIV30 = assay: as above; conditions: P. falciparum in erythrocytes, SYBR Green DNA, 72 h; series mostly up to 28.7 µM
Method in brief: as §1

Dd2 = assay: as above; conditions: P. falciparum in erythrocytes, SYBR Green DNA, 72 h; series mostly up to 28.7 µM
Method in brief: as §1

ECU = assay: as above; conditions: P. falciparum in erythrocytes, SYBR Green DNA, 72 h; series mostly up to 28.7 µM
Method in brief: as §1

FAB9 = assay: as above; conditions: P. falciparum in erythrocytes, SYBR Green DNA, 72 h; series mostly up to 28.7 µM
Method in brief: as §1

GB4 = assay: as above; conditions: P. falciparum in erythrocytes, SYBR Green DNA, 72 h; series mostly up to 28.7 µM
Method in brief: as §1

HB3 = assay: as above; conditions: P. falciparum in erythrocytes, SYBR Green DNA, 72 h; series mostly up to 28.7 µM
Method in brief: as §1

ICS = assay: as above; conditions: P. falciparum in erythrocytes, SYBR Green DNA, 72 h; series mostly up to 28.7 µM
Method in brief: as §1

JCK = assay: as above; conditions: P. falciparum in erythrocytes, SYBR Green DNA, 72 h; series mostly up to 28.7 µM
Method in brief: as §1

N140 = assay: as above; conditions: P. falciparum in erythrocytes, SYBR Green DNA, 72 h; series mostly up to 28.7 µM
Method in brief: as §1

P93_24 = assay: as above; conditions: P. falciparum in erythrocytes, SYBR Green DNA, 72 h; series mostly up to 28.7 µM
Method in brief: as §1

P94_40 = assay: as above; conditions: P. falciparum in erythrocytes, SYBR Green DNA, 72 h; series mostly up to 28.7 µM
Method in brief: as §1

PAD = assay: as above; conditions: P. falciparum in erythrocytes, SYBR Green DNA, 72 h; series mostly up to 28.7 µM
Method in brief: as §1

PC15 = assay: as above; conditions: P. falciparum in erythrocytes, SYBR Green DNA, 72 h; series mostly up to 28.7 µM
Method in brief: as §1

PC26 = assay: as above; conditions: P. falciparum in erythrocytes, SYBR Green DNA, 72 h; series mostly up to 28.7 µM
Method in brief: as §1

PC49 = assay: as above; conditions: P. falciparum in erythrocytes, SYBR Green DNA, 72 h; series mostly up to 28.7 µM
Method in brief: as §1

SC27B = assay: as above; conditions: P. falciparum in erythrocytes, SYBR Green DNA, 72 h; series mostly up to 28.7 µM
Method in brief: as §1

TAB109 = assay: as above; conditions: P. falciparum in erythrocytes, SYBR Green DNA, 72 h; series mostly up to 28.7 µM
Method in brief: as §1

TAB113 = assay: as above; conditions: P. falciparum in erythrocytes, SYBR Green DNA, 72 h; series mostly up to 28.7 µM
Method in brief: as §1

TAB165 = assay: as above; conditions: P. falciparum in erythrocytes, SYBR Green DNA, 72 h; series mostly up to 28.7 µM
Method in brief: as §1

C/C=C1\C2C=C(C)CC1(N)c1ccc(=O)[nH]c1C2 (configuration not stated)
inactive: outcome [1] | Potency [2] | outcome [3] | Potency [4] | activity, negative = inhibition ([5]; parasite line A) -3.71% | activity, negative = inhibition ([5]; parasite line B) 0.727% | Potency (3D7) | Potency (7G8) | Potency (AA1029) | Potency (AS120) | Potency (ATS189) | Potency (ATS95) | Potency (C2A) | Potency (CP185) | Potency (CP191) | Potency (CP194) | Potency (CP201) | Potency (CP203) | Potency (CP211) | Potency (CP215) | Potency (CP217) | Potency (CP237) | Potency (CP238) | Potency (CP247) | Potency (CP250) | Potency (CP252) | Potency (CP256) | Potency (CP260) | Potency (CP262) | Potency (CP265) | Potency (CP266) | Potency (CP268) | Potency (CP269) | Potency (CP286) | Potency (CP291) | Potency (CP305) | Potency (CP315) | Potency (CP325) | Potency (CP329) | Potency (CP335) | Potency (DFO2036) | Potency (DIV14) | Potency (DIV17) | Potency (DIV30) | Potency (Dd2) | Potency (ECU) | Potency (FAB9) | Potency (GB4) | Potency (HB3) | Potency (ICS) | Potency (JCK) | Potency (N140) | Potency (P93_24) | Potency (P94_40) | Potency (PAD) | Potency (PC15) | Potency (PC26) | Potency (PC49) | Potency (SC27B) | Potency (TAB109) | Potency (TAB113) | Potency (TAB165)
